Assay outcomes as filed in PubChem BioAssay.
VACV E9 pol inh – inhibitors of vaccinia virus processive DNA synthesis (E9 polymerase); normalized absorbance, % (test concentration not listed); in vitro processive DNA synthesis, absorbance read-out; hits give low values; hit rate 0.94% among 46,000; in the data active = normalized absorbance mostly below about 85%, no sharp cut-off; inactive = mostly above about 86%
Numbers stand for hits; – = inactive; ! = not active in a repeat. Many of the other results were omitted from the sample, so hits are more common in it than they were.

SMILES	VACV E9 pol inh
Oc1c(Cl)cc(Cl)cc1C=Nc1ccc2n[nH]nc2c1	–
COc1ccc(-c2noc(-c3ccc(Cl)c(Cl)c3)n2)cc1	–
CCC(=O)N1c2ccc(S(=O)(=O)NC3CCCCC3C)cc2CC1C (stereo not given)	–
Cc1ccc(Sc2cnc3ccccc3n2)cc1	–
O=C(CSCc1nc2ccccc2[nH]1)N1CCOCC1	–
C=CCn1c2ccccc2c2nc3ccccc3nc21	–
NC(=O)C(Cc1ccccc1)NC(=O)c1ccc(Cl)cc1Cl (stereo not given)	–
Cc1cc(C)c(C(=O)CC(N2CCCCC2)C(F)(F)F)c(=O)[nH]1 (stereo not given)	–
O=C1CC(Sc2ccc3ccccc3c2)C2COC1O2 (stereo not given)	36
CC1CCN(c2cc(N(C)C)c3noc4c3c2C(=O)c2ccccc2-4)CC1	69.9
Cc1cc2cc(CNC(=O)c3ccccc3)ccc2[nH]1	–
COc1ccc2cc3cc(C(=O)NCCC(C)C)sc3nc2c1	–
CC(=O)Nc1nc2c(s1)CC(C)CC2 (stereo not given)	–
O=C(O)c1oc2ccc(Br)cc2c1-n1cccc1	66.6
Cn1c(CCCNC(=O)C2CCCCC2)nc2ccccc21	–
C=CCOc1ccccc1CNc1ncn[nH]1	–
O=C(O)CCCc1ccc2ccc3cccc4ccc1c2c34	80
COc1ccc2c(C)cc(SCC#N)nc2c1	84
Cc1ccc(SCC(=O)N2CCc3ccccc32)cc1	–
CCSc1nc(C)c2cc(OC)ccc2n1	–
Cc1[nH]n(-c2ccccc2)c(=O)c1C=Nc1cccc(N)c1	–
CSc1nc2nc(C)c(Cc3cccc(F)c3)c(C)n2n1	–
O=C(Cc1csc(Nc2ccc(Cl)cc2)n1)NCc1ccccc1	–
CCOC(=O)c1cnc2ccccc2c1NCCO	–
O=C(O)CC(c1ccc(O)cc1)N1Cc2ccccc2C1=O (stereo not given)	–
SMILES	VACV E9 pol inh
Cc1cccc(N(Cc2cc(=O)n3ccccc3n2)C2=NC3CS(=O)(=O)CC3S2)c1 (stereo not given)	–
CCOc1ccc(-c2nc(=S)[nH][nH]2)cc1	–
COc1ccc(CNc2ccccn2)cc1OC	–
Cc1ccc(C(=O)Nc2ccc(Br)cc2C)cc1I	–
Clc1ccc2oc(-c3cccnc3)nc2c1	–
CC(C)CC(=O)Nc1nc(-c2ccc(F)cc2)cs1	–
COc1ccc(-c2noc(CNC(=O)COc3ccccc3)n2)cc1	–
O=C(CSc1cccc[n+]1[O-])c1ccc2ccccc2c1	–
CC(=O)Nc1ccc(-n2c(C)ccc2C)c(C(=O)O)c1	49.4
CCn1cc(CCCC(=O)O)c2ccccc21	–
CCNc1cc(N(C)C)c2noc3c2c1C(=O)c1ccccc1-3	–
CCC(C)[C@H](NS(=O)(=O)c1cccc2ccccc12)C(=O)N[C@H](C=O)Cc1c[nH]c2ccccc12 (stereo not given in full)	–
CC(C)(C)C(=O)Cn1c(=O)n(CC2CCC(C(=O)NCc3ccccc3)CC2)c(=O)c2ccccc21 (stereo not given)	–
CNCCc1c(-c2ccccc2)n(-c2ccccc2)c2ccccc12	–
Cc1ccc(CCNC(=O)c2coc3nc4ccccc4nc23)cc1	–
Cc1ccc(NC(=O)NC(NC(=O)Cc2ccccc2)(C(F)(F)F)C(F)(F)F)cc1C	–
COc1ccc2c(C)cc(SCC(=O)Nc3ccccc3)nc2c1	–
O=C(O)/C=C\C(=O)N1CCN(c2nc(-c3ccccc3)ns2)CC1	–
CCOC(=O)Nc1ccc(Br)cc1C(NCC(=O)OC)c1ccccc1 (stereo not given)	–
CCCN=c1cc(-c2ccccc2)oc2ccc(C)cc12	42.5
O=C1NC(=S)S/C1=C\c1ccccc1C(F)(F)F	–
CN[C@@H]1CC2(C)OC([C@@H]1OC)n1c3ccccc3c3c4c(c5c6ccccc6n2c5c31)C(=O)NC4 (stereo not given in full)	55.7
Cc1cccc(OC(C)C(=O)O)c1 (stereo not given)	–
CC1CCCCN1CCCNC(=O)c1cc2c(s1)-c1ccc(Cl)cc1SC2 (stereo not given)	69.1
CN[C@@H]1[C@H](O)[C@H](NC)[C@H]2O[C@@]3(O)C(=O)C[C@@H](C)O[C@H]3OC2[C@H]1O (stereo not given in full)	–
SMILES	VACV E9 pol inh
NC(N)=NC(=O)c1nc(Cl)c(N)nc1N	63!
Cc1ccccc1Nc1nccc(N(C)C)c1C#N	82
Cc1cc(C)nc(N2Cc3ccccc3C2=N)n1	69
Cc1cccc(NC(=O)CSc2nccn2-c2ccccc2)c1	–
NC(CSCc1ccccc1Cl)C(=O)O (stereo not given)	–
COc1ccc(NC(C)=O)cc1C	–
CCOc1ccc(N(CC)C(=S)Nc2ccc3nc(N4CCN(CC)CC4)cc(C)c3c2)cc1	–
BrCc1ccc(-c2noc(-c3ccncc3)n2)cc1	21
O=C(CSc1cnc2ccccc2n1)Nc1ccc(F)cc1	–
Cc1cc(C)cc(NC(=S)N(CCN(C)C)C2CCN(C(C)C)CC2)c1	–
O=C(/C=C/c1ccc(Br)o1)Nc1nccs1	–
Cc1ccc(C)c(CN2C(=O)c3ccccc3S(=O)c3ccc(C(=O)N4CCCCCC4)cc32)c1 (stereo not given)	–
OC(CNCc1ccccc1)C(F)(F)F (stereo not given)	–
Cc1cc(=O)oc2c(CN3CCCCC3)c(O)ccc12	–
COc1ccc(-c2ccnc(SCc3ccc(Cl)cc3Cl)n2)cc1	–
CC(NC(C(=O)O)c1ccccc1)c1ccccc1 (stereo not given)	–
N/C(=N\c1nc(=O)c2ccccc2s1)NC(=O)c1ccc(Cl)c(Cl)c1	–
Cc1ccc2oc(-c3ccc(Cl)cc3)cc(=O)c2c1	–
COc1ccc2nc(N=C(N)N)nc(C)c2c1	36
CCCNS(=O)(=O)c1ccc2c(c1)oc(=O)n2C	–
O=C(O)C(Cc1ccccc1)NCc1c(O)ccc2c3c(c(=O)oc12)CCCC3 (stereo not given)	–
Nc1nonc1NC(=O)CSc1ccc(Cl)cc1	–
O=C(O)c1ccccc1SCC(=O)N1CCCC1	–
[O-][n+]1ccccc1SC/C=C/c1ccccc1	–
O=C(NC1=NCCCCCN1)Nc1cccc(Cl)c1	–
SMILES	VACV E9 pol inh
CC1OC(OC2CC(O)C3(CO)C4C(CCC3(O)C2)C2(O)CCC(C3=CC(=O)OC3)C2(C)C[C@H]4O)C(O)C(O)C1O (stereo not given in full)	–
Brc1ccc(-n2cccc2)cc1	–
NC(=O)NC(=O)Cc1ccccc1	–
COc1cc2oc(=O)c3c(c2cc1Cl)CCC3	–
Clc1ccc2oc(-c3ccccc3)cc(=NCc3cccnc3)c2c1	66.0
Cc1ccc(O)cc1	–
CCOC(=S)NC(=O)c1ccccc1	–
CCOC(=O)c1ccc(NC(=O)/C=C/c2ccc(C)o2)cc1	–
CN(C)c1ccc(/C=C2/S/C(=N/O)NC2=O)cc1	–
CC1CCc2nc(SC3CC(=O)C4OCC3O4)nc(C(F)(F)F)c2C1 (stereo not given)	–
Cc1ccc(C)n1C(CC(=O)O)C1CCCCC1 (stereo not given)	70.3
COc1ccc(-n2cnc3cc(N=Cc4nc5ccccc5n4C)ccc32)cc1	–
S=c1[nH]c2ccccc2n1Cc1ccccc1	78
c1cn2cc(Cc3nnc4n3CCC4)nc2s1	–
CCc1ccc(-c2csc3ncn(CC(N)=O)c(=O)c23)cc1	–
c1ccc2nc3c(nc2c1)c1ccccc1n3CCN1CCOCC1	65
CN1/C(=C\C=C2C(=O)c3ccccc3C2=O)Sc2ccccc21	–
CCOC(=O)c1cnn(-c2ccccn2)c1N	–
Clc1ccc(C=NCc2ccc(-c3cccs3)s2)cc1	–
Oc1ccc(C2(c3ccc(O)cc3)CCCC2)cc1	53
COc1cccc2sc(NC(=O)c3ccccc3Cl)nc12	–
Cc1ccc(C(=O)O)cc1S(=O)(=O)NCc1ccco1	–
COc1ccc(-c2cnn3c(Cl)c(CCCl)c(C)nc23)cc1OC	–
Cc1ccc(-n2nnnc2-c2nc3ccccc3s2)cc1	–
CNC(=O)COc1ccc(-c2nn(C)c(=O)c3ccccc23)cc1	76
